Laboratory results from PubChem BioAssay AID651821 (The Scripps Research Institute Molecular Screening Center, 2012).
Values joined by “and” are separate entries in the source; they are usually repeats but may differ in a detail not shown here. Equal values may be shown once. Hit rate of the full screen: of about 370,000 compounds, about 4,700 (1.3%) were called active. The entries come from a sample that favours actives as a whole. Values without a mark were called inactive.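 The calls were made as follows: active = inhibition above the plate cutoff, the mean of all test compounds on that plate plus 3 SD (cut at about 35% in these data); inactive = the rest.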

Assay: binders of r(CAG) RNA repeats, primary screen, biochemical, fluorescence (AID 651821);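 also: 0% = DMSO alone and 100% = 100 µM mitoxantrone as full dye displacement; higher means more dye released from RNA so lower well fluorescence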
Settings: r(CAG) RNA repeat, TO-PRO-1 dye displacement fluorescence; at 3 µM; hits give high values

Structure (SMILES)	inhibition
Cc1ccccc1NC(=O)Cn1nnc(-c2ccccc2F)n1	0.27%
Cc1ccc(-c2nnc(SCC(=O)N/N=C/c3cccs3)n2-c2ccc(C)cc2)cc1	2.97%
CCOC(=O)C(NC(=O)CC(C)C)(Nc1sc2c(c1C(N)=O)CCCC2)C(F)(F)F (configuration not stated)	-6.2%
O=C(CSc1nnc(-c2cccc(Cl)c2)n1Cc1ccco1)Nc1ccc(OCc2ccccc2)cc1	8.04%
O=C(Nc1ccccc1)N1CCN(Cc2nc3ccccc3c(=O)[nH]2)CC1	-0.05%
CC(CC(=O)N1CCN(c2ccccc2)CC1)S(=O)(=O)c1ccc2c(c1)NC(=O)CS2 (configuration not stated)	-1.08%
O=C(C(=O)N1CCC(c2ccccc2)CC1)c1ccccc1	1.3%
CCN(CC(=O)Nc1ccccc1C(F)(F)F)C(=O)C1CCN(C(=O)Nc2ccccc2)CC1	-1.69%
Cc1nnc(SC(C(=O)c2ccccc2)c2ccccc2)[nH]c1=O (configuration not stated)	4.12%
COc1ccccc1CCNC(=O)C1CCN(c2nc(C)cc(C)n2)CC1	-2.28%
CCCCCCC(=O)Nc1nc(C)c(-c2csc(Nc3cc(Cl)ccc3OC)n2)s1	41.8% (active)
CSc1nnc(NC(=O)c2nc(S(=O)(=O)Cc3ccc(C)cc3)ncc2Cl)s1	42.9% (active)
CCCCN1C(=O)C(=O)N(CC(=O)Nc2cccc(C(C)=O)c2)C1=O	4.35%
O=S1(=O)c2c(NCc3ccco3)cccc2Oc2ccccc2CN1Cc1cn(Cc2cccc(C(F)(F)F)c2)nn1	13.6%
CCc1ccc(C2=CC(=O)CC(C)(C)C2=O)cc1	3.63%
COc1ccc(CN2C(CC(=O)Nc3cccnc3)c3ccc(C(F)(F)F)cc3S2(=O)=O)cc1 (configuration not stated)	1.65%
COC(=O)C(Cc1c[nH]c2ccccc12)NC(=O)CCNC(=O)c1ccco1 (configuration not stated)	2%
C=CC[C@]12C[C@@]3(O[C@H](c4ccc(C(F)(F)F)cc4)N=C3C[C@H](c3ccc(OC)cc3)[C@H]1C)N(C1CCN(Cc3ccccc3)CC1)C2=O	5.05%
COc1cccc(N2CCN(CC(=O)N(C)Cc3ccc(F)cc3)CC2)c1	-1.77%
O=C(Nc1ccccc1C(=O)O)c1ccc(N2C(=O)C3CC=CCC3C2=O)cc1 (configuration not stated)	13.8%
O=C(c1ccncc1)N1CC[C@H]2[C@H](CCCN2Cc2ccc(F)cc2)C1	-0.17%

Structure (SMILES)	inhibition
O=C(CCc1ccccc1Cl)Nc1ccc(S(=O)(=O)Nc2nccs2)cc1	44% (active)
O=C(c1cccc(C(F)(F)F)c1)N1CC[C@H]2[C@H](CCCN2Cc2cc(F)cc(F)c2)C1	-2.78%
COc1ccc(C(C(=O)Nc2c(C)cccc2C)N2CCN(c3ccc(C)cc3)CC2)cc1 (configuration not stated)	1.38%
Cc1cc(OC(=O)NCCc2ccc(F)cc2)ccc1F	1.32%
Cc1cc2nc(-c3ccco3)c(Cc3cccc(F)c3)n2c(C)c1Br	37% (active)
O=C(Nc1nnc(-c2ccccc2)o1)c1cccc(S(=O)(=O)N2CCOCC2)c1	8.5%
O=[N+]([O-])c1cc(S(=O)(=O)Nc2cccc(Cl)c2)ccc1N=Nc1c(O)[nH]c2ccccc12	8.1%
Cc1ccc(C(=O)Nc2ccccc2-c2ccccc2)cc1S(=O)(=O)Nc1ccccc1	17.1%
Cc1ccc(NC(=O)C(c2ccccc2)N2CCN(C(=O)c3ccco3)CC2)cc1 (configuration not stated)	4.43%
CCC(NC(=O)C1C2C=CC3(CN(Cc4ccccc4)C(=O)C13)O2)c1ccccc1 (configuration not stated)	0.21%
COC(=O)c1cccc(Cn2ccc3ccc(-c4ccc5ccn(C(=O)C6CCCCC6)c5c4)cc32)c1	12.2%
CC(=O)Oc1c(C(=O)c2nnc(C)o2)c(=O)n(Cc2ccccc2)c2ccccc12	2.47%
CCN(CC)CCn1c2c(c(SCC(=O)Nc3nc4ccccc4s3)nc1=O)CCCC2	-6.14%
Cc1[nH]nc2c1C(c1ccc(Br)cc1)NC2=O (configuration not stated)	2.38%
Cc1cc(NC(=O)COC(=O)/C=C/c2ccc(C)o2)no1	-0.62%
O=C1[C@@H](c2ccccc2)[C@@H](c2ccccc2)N1c1ccccc1	2.62%
O=C(c1cnn(-c2ccc(Cl)cc2)c1)c1ccccc1O	2.23%
CCOC(=O)N1CCN(C(=O)C[C@H]2C[C@@]3(C(=O)OC)C(=C[C@H](C4CCCC4)O[C@@H]3C)N(Cc3ccccc3)C2=O)CC1	1.98%
Cc1ccc(-n2c(SCC(=O)Nc3ccc4c(c3)OCO4)nnc2-c2ccccn2)cc1	-1.61%
CCCc1ccc(OCC(=O)NNC(=S)NC(=O)c2ccco2)cc1	36.2% (active)
CC1(NC(=O)CCS(=O)(=O)c2ccc(Cl)cc2)CCS(=O)(=O)C1 (configuration not stated)	2.03%

Structure (SMILES)	inhibition
O=c1oc(-c2ccccc2NS(=O)(=O)c2ccc(Cl)cc2)nc2ccccc12	39.1% (active)
C/C(=N/OC(=O)c1ccc(Br)cc1)c1ccc(C)cc1	-2.66%
COc1ccccc1-c1nnc(NC(=O)c2ccc3ncsc3c2)o1	10.6%
CCOc1ccc(-n2c(SCC(=O)Nc3cc(C(=O)O)ccc3Cl)nc3ccccc3c2=O)cc1	46.3% (active)
CN1C[C@]2(C=C3CCCCC3n3c(=O)n(-c4ccccc4)c(=O)n32)N=C1NC(=O)c1ccccc1 (some centres not stated)	8.01%
Cc1ccc(S(=O)(=O)NNC(=O)/C=C/c2cccc(F)c2)cc1	3.74%
O=C1CC[C@@H](COc2ccc3[nH]cc(-c4ccccc4)c3c2-c2ccccc2)N1	6.86%
COc1cccc(NC(=O)COC(=O)c2ccc3ccccc3n2)c1	7.26%
O=C(C(=O)N1CCC(CNS(=O)(=O)Cc2ccccc2)CC1)c1cc2ccccc2o1	3.81%
CCN1C(=O)/C(=C2/Sc3ccccc3N2CCCS(=O)(=O)O)SC1=S	51.4% (active) and 69.1% (active)
COc1ccc(SSc2ccc(OC)cc2C(=O)O)c(C(=O)O)c1	2.51%
CCOC(=O)CSc1nncc2ccc(OC)c(OC)c12	-1.96%
O=C(NC(Cc1c[nH]c2ccccc12)C(=O)O)/C(=C/c1ccco1)NC(=O)c1ccccc1 (configuration not stated)	20.3%
CCCC1=Nc2cc(C(=O)NCc3ccco3)ccc2Sc2ccccc21	2.23%
CCCc1cc(=O)[nH]c(SCC(=O)Nc2ccc(S(=O)(=O)N3CCCC3)cc2)n1	15.7%
CC(C)(C)C1C/C(=C/c2ccco2)C(=O)/C(=C/c2ccco2)C1 (configuration not stated)	44.8% (active)
CCCCCCc1cc2cc(-c3nnc(-c4cccc(OC)c4)o3)c(=O)oc2cc1O	0.83%
COC(=O)[C@]12CCCCC=C1N(Cc1ccc(Cl)cc1Cl)C(=O)[C@H](CC(=O)NCc1cccc3ccccc13)C2	12.9%
Cc1ccc([C@@H]2CC(=O)[C@@H]3CN(S(=O)(=O)c4ccc(C)cc4)[C@H](c4ccccc4F)C[C@@H]3N2S(=O)(=O)c2ccc(Cl)cc2)cc1	9.69%
COc1ccc(S(=O)(=O)NCCc2c[nH]c3ccccc23)cc1OC	35.2% (active)
COC(=O)[C@H](C(C)C)N1CCc2nnn(Cc3ccc(C)cc3)c2-c2ccccc2S1(=O)=O	-0.02%

Structure (SMILES)	inhibition
Cc1ccc(N=C2NC(=O)/C(=C/C=C/c3ccco3)S2)cc1C	58% (active)
CCc1nnc(NC(=O)C2CCCN2S(=O)(=O)c2ccccc2)s1 (configuration not stated)	-1.9%
Nn1c(SCC(=O)Nc2ccc(S(N)(=O)=O)cc2)nnc1-c1n[nH]c2c1CCC2	3.81%
CCSc1nnc(SCC(=O)NNC(=O)c2ccccc2F)s1	1.18%
CC[C@H](C)[C@H]1CNC(=O)C(=O)N1CC1CCN(CCc2ccc(OC)c(OC)c2)CC1	3.94%
CC(=O)Nc1ccc(C(=O)Nc2nc(-c3cc(C)n(Cc4ccccc4)c3C)cs2)cc1	51.7% (active)
O=C(OCC(=O)N1CCCCC1)c1ccc(OC(F)(F)F)cc1	-1.21%
CCOc1ccc(C(=O)Nc2cccc(SC)c2)cc1	-4.59%
O=C(NNC(=S)NC(=O)c1cn(-c2ccccc2)nc1-c1ccccc1)c1ccncc1	42.5% (active)
CC(CCN1CCC(C(O)(c2ccccc2)c2ccccc2)CC1)Oc1ccc(C(F)(F)F)cc1 (configuration not stated)	2.52%
O=C(CSc1nnc(-c2ccccc2)n1Cc1ccco1)Nc1ccccc1-c1ccccc1	5.56%
CCN1N=C(c2ccccc2)CCC1=O	-0.41%
Cn1c(SCC(=O)Nc2nccs2)nnc1-c1cccnc1	3.4%
CCOc1ccccc1C(=O)N1CCC[C@@H]1C(=O)N1CCC[C@H]1C(=O)NCc1ccccc1	-1.61%
CCCCN1C(=O)/C(=C2/C=CC=CN2C)SC1=S	-1.7%
Nc1cccc(-c2cc(-c3ccccc3)nc(-c3cccc(N)c3)n2)c1	35.3% (active)
O=C(CN1CCN(c2ncc(C(F)(F)F)cc2Cl)CC1)Nc1ccc2c(c1)OCO2	-4.82%
O=S1(=O)c2c(cccc2N2CC[C@H](O)C2)O[C@@H]2CCN1C2	2.13%
CC1(C(=O)NS(=O)(=O)c2cccs2)CCN1C(=O)Cc1ccc(-c2ccccc2)cc1 (configuration not stated)	40.2% (active)
